In PubChem BioAssay (NCATS):
Inconclusive results are not listed. Entries that show only a call come without a potency. The source made the active and inactive calls. Calls come from the whole dose curve; as a rule, active = well fitted curve in the direction sought with a large enough effect; inconclusive = small, poorly fitted or top-dose-only effect, or another doubt; inactive = no such curve, though single readings can be large; an effect the other way counts as inactive or inconclusive.

The compounds below were run against Aldehyde dehydrogenase, mitochondrial (Homo sapiens) (UniProt P05091) (assay: qHTS for Inhibitors of the Aldehyde Dehydrogenase Family (ALDH2) Primary screen (AID 2061308; note: nearly all actives have a fitted effect of over 55% in size)). Details: ALDH2 enzyme inhibition qHTS, 1536-well; series mostly up to 56 µM.

Structure (SMILES)	Potency
Nc1nc(NCc2ccc(-c3ccnc(C(F)(F)F)c3)cc2)c2ccccc2n1	inactive
O=[S+]([O-])(c1ccc2c(c1)OCCO2)N1CCN([S+](=O)([O-])c2c(Cl)cc(Cl)cc2Br)CC1	inactive
Cc1ccc(NS(=O)(=O)c2ccc3c(c2)CCCC(=O)N3)cc1C	inactive
Cc1cc2c(s1)c1cnn(Cc3cc(F)c(F)cc3F)c(=O)c1n2C	inactive
C[n+]1cc(C(O)(c2ccccc2)c2ccccc2)n2ccccc21	inactive
Cc1cc(C)nc(NC(=S)N2CCN(c3ccc([N+](=O)[O-])c4cccnc34)CC2)c1	inactive
O=C(OCC#CCSc1nnc(-c2ccc3ccccc3c2)o1)c1ccc(OC(F)(F)F)cc1	inactive
Cc1ccc(-c2cc(C(=O)Nc3cccc4ccccc34)c3ccccc3n2)cc1C	inactive
CC/C(C)=C/C(=O)OC1C(OC2(C)CCC3C(C4C(C)CCC42)C3(C)C)OC(C)C(O)C1O (stereo not given)	inactive
COc1cc(-c2csc(N3CCC(C(N)=O)CC3)n2)cc(OC)c1OC	inactive
COc1ccc(-c2csc3ncnc(Sc4nnnn4C)c23)cc1	inactive
Fc1cccc(CNc2ncnc3ccc(-c4ccoc4)cc23)c1	inactive
COc1ccccc1NC(=O)c1cc(-c2ccc(C)c(C)c2)nc2ccccc12	inactive
CCCCC(O)C(=O)Nc1cc(C(F)(F)F)ccc1Cl (stereo not given)	inactive
CC1=C(C(=O)NC2CCCCC2)C(c2ccccc2Br)N=C(Nc2nc3ccccc3o2)N1 (stereo not given)	inactive
Cc1noc(C)c1-c1ccc2ncnc(NCC3CCCCN3C)c2c1 (stereo not given)	inactive
Cc1ccc(NC(=O)CN2C(=O)N/C(=C\c3cccn3-c3ccc(C(=O)NC#N)cc3)C2=O)cc1	inactive
COc1cc(OC)cc(N2CCN(C(=S)Nc3cc(C)cc(C)n3)CC2)c1	inactive
Cc1cnc(-c2ccccc2C(C)C)nc1NCC1CCN(c2cccnc2)CC1	inactive
CN(C)c1cnc2c(O)cccc2c1	inactive

Structure (SMILES)	Potency
Clc1ccc(CSc2nc3ncc(Br)cc3[nH]2)cc1	inactive
O=C(NCc1nnc(-c2cc3ccccc3[nH]2)o1)c1ccccc1	inactive
CCOc1cccc(-c2cc(-c3n[nH]c(=O)n3CC)c3ccccc3n2)c1	inactive
N#Cc1cccc(-c2ccc(CNc3nc(-c4ccccc4C(F)(F)F)nc4ccccc34)cc2)c1	inactive
Cc1ccc(S(=O)(=O)Nc2cnccc2C(=O)Nc2nc(-c3nc4ccccc4s3)cs2)cc1	inactive
O=C1CCCC2=C1C(c1cccc(C(F)(F)F)c1)N=C(Nc1nc3ccccc3o1)N2 (stereo not given)	inactive
FC(F)(F)c1cccc(CSc2nc3ncc(Br)cc3[nH]2)c1	inactive
CNc1oc(-c2cccc(Cl)c2Cl)nc1C#N	inactive
O=C(Nc1nnc(-c2ccncc2)s1)Nc1cccc2ccccc12	inactive
O=C1CN(S(=O)(=O)c2c(F)cccc2F)CCN1S(=O)(=O)c1ccc2c(c1)OCCO2	inactive
Fc1cc(Nc2nc(-c3ccncc3)nc3ccccc23)ccc1C(F)(F)F	inactive
Cc1nc(NCc2ccccc2)c2nc(-c3ccccc3)n(CC(C)(C)CN(C)C)c2n1	inactive
CC(C)(C)NS(=O)(=O)c1cccc(-c2nnc(SCc3ccc(C(=O)O)cc3)n2-c2ccccc2)c1	inactive
N#Cc1cc(NC(=O)Nc2nnc(-c3ccncc3)s2)ccc1-c1ccc[nH]1	inactive
O=C(Nc1ccc(-c2ccncc2)nc1)c1cccs1	inactive
CN(C)c1cccc(-c2nccc(N3CCC(C(N)=O)CC3)n2)c1	inactive
CC(C)(C)c1ccc(NC(=O)c2cccs2)cn1	inactive
COc1ccc(-c2cnc(-c3cccc4c3-c3ccccc3C4=O)o2)cc1	inactive
CC(=O)Nc1ccc(C(=O)Nc2ccc(-c3nc4ccccc4[nH]3)cc2)cc1	inactive
O=C(Nc1ncc(Cc2ccccc2)s1)c1ccc(-c2cccc([N+](=O)[O-])c2)o1	inactive

These compounds were tested against Retinaldehyde dehydrogenase 3 (Homo sapiens) (UniProt P47895) (assay: qHTS for Inhibitors of the Aldehyde Dehydrogenase Family (ALDH1A3) Primary screen (AID 2061315)). Details: ALDH inhibition qHTS; series mostly up to 56 µM.

Structure (SMILES)	Potency
Nc1nc(NCc2ccc(-c3ccnc(C(F)(F)F)c3)cc2)c2ccccc2n1	inactive
O=[S+]([O-])(c1ccc2c(c1)OCCO2)N1CCN([S+](=O)([O-])c2c(Cl)cc(Cl)cc2Br)CC1	inactive
Cc1ccc(NS(=O)(=O)c2ccc3c(c2)CCCC(=O)N3)cc1C	inactive
Cc1cc2c(s1)c1cnn(Cc3cc(F)c(F)cc3F)c(=O)c1n2C	inactive
C[n+]1cc(C(O)(c2ccccc2)c2ccccc2)n2ccccc21	inactive
Cc1cc(C)nc(NC(=S)N2CCN(c3ccc([N+](=O)[O-])c4cccnc34)CC2)c1	inactive
O=C(OCC#CCSc1nnc(-c2ccc3ccccc3c2)o1)c1ccc(OC(F)(F)F)cc1	inactive
Cc1ccc(-c2cc(C(=O)Nc3cccc4ccccc34)c3ccccc3n2)cc1C	inactive
CC/C(C)=C/C(=O)OC1C(OC2(C)CCC3C(C4C(C)CCC42)C3(C)C)OC(C)C(O)C1O (stereo not given)	inactive
COc1cc(-c2csc(N3CCC(C(N)=O)CC3)n2)cc(OC)c1OC	inactive
COc1ccc(-c2csc3ncnc(Sc4nnnn4C)c23)cc1	inactive
Fc1cccc(CNc2ncnc3ccc(-c4ccoc4)cc23)c1	inactive
COc1ccccc1NC(=O)c1cc(-c2ccc(C)c(C)c2)nc2ccccc12	inactive
CCCCC(O)C(=O)Nc1cc(C(F)(F)F)ccc1Cl (stereo not given)	inactive
CC1=C(C(=O)NC2CCCCC2)C(c2ccccc2Br)N=C(Nc2nc3ccccc3o2)N1 (stereo not given)	inactive
Cc1noc(C)c1-c1ccc2ncnc(NCC3CCCCN3C)c2c1 (stereo not given)	inactive
Cc1ccc(NC(=O)CN2C(=O)N/C(=C\c3cccn3-c3ccc(C(=O)NC#N)cc3)C2=O)cc1	inactive
COc1cc(OC)cc(N2CCN(C(=S)Nc3cc(C)cc(C)n3)CC2)c1	inactive
Cc1cnc(-c2ccccc2C(C)C)nc1NCC1CCN(c2cccnc2)CC1	inactive
CN(C)c1cnc2c(O)cccc2c1	inactive

Structure (SMILES)	Potency
Clc1ccc(CSc2nc3ncc(Br)cc3[nH]2)cc1	inactive
O=C(NCc1nnc(-c2cc3ccccc3[nH]2)o1)c1ccccc1	inactive
CCOc1cccc(-c2cc(-c3n[nH]c(=O)n3CC)c3ccccc3n2)c1	inactive
N#Cc1cccc(-c2ccc(CNc3nc(-c4ccccc4C(F)(F)F)nc4ccccc34)cc2)c1	inactive
Cc1ccc(S(=O)(=O)Nc2cnccc2C(=O)Nc2nc(-c3nc4ccccc4s3)cs2)cc1	inactive
O=C1CCCC2=C1C(c1cccc(C(F)(F)F)c1)N=C(Nc1nc3ccccc3o1)N2 (stereo not given)	inactive
FC(F)(F)c1cccc(CSc2nc3ncc(Br)cc3[nH]2)c1	inactive
CNc1oc(-c2cccc(Cl)c2Cl)nc1C#N	inactive
O=C(Nc1nnc(-c2ccncc2)s1)Nc1cccc2ccccc12	inactive
O=C1CN(S(=O)(=O)c2c(F)cccc2F)CCN1S(=O)(=O)c1ccc2c(c1)OCCO2	inactive
Fc1cc(Nc2nc(-c3ccncc3)nc3ccccc23)ccc1C(F)(F)F	inactive
Cc1nc(NCc2ccccc2)c2nc(-c3ccccc3)n(CC(C)(C)CN(C)C)c2n1	inactive
CC(C)(C)NS(=O)(=O)c1cccc(-c2nnc(SCc3ccc(C(=O)O)cc3)n2-c2ccccc2)c1	inactive
N#Cc1cc(NC(=O)Nc2nnc(-c3ccncc3)s2)ccc1-c1ccc[nH]1	inactive
O=C(Nc1ccc(-c2ccncc2)nc1)c1cccs1	inactive
CN(C)c1cccc(-c2nccc(N3CCC(C(N)=O)CC3)n2)c1	inactive
CC(C)(C)c1ccc(NC(=O)c2cccs2)cn1	inactive
COc1ccc(-c2cnc(-c3cccc4c3-c3ccccc3C4=O)o2)cc1	inactive
CC(=O)Nc1ccc(C(=O)Nc2ccc(-c3nc4ccccc4[nH]3)cc2)cc1	inactive
O=C(Nc1ncc(Cc2ccccc2)s1)c1ccc(-c2cccc([N+](=O)[O-])c2)o1	inactive
